Peg3 prom inh: reduces Peg3 promoter-driven luciferase expression in HeLa; 360,000 compounds, 1.7% hits; inhibition, % at 20 µM; HeLa PEG-Prom luciferase reporter, luminescence, overnight; AID 588405;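 active = inhibition of at least 50% at 20 µM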
CF NFkB inh: inhibitors of cystic fibrosis induced NF-kB; KKLEB NF-kB-GFP reporter, PAF-induced, GFP fluorescence overnight; inhibition, % at 5 µM; 360,000 compounds, 0.86% hits; AID 588850;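 active = at least 50% inhibition at 5 µM, scaled per plate between neutral and stimulator controls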;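 also: PAF is a Pseudomonas aeruginosa culture filtrate used as stimulus; plate controls were PAF-stimulated DMSO wells for no effect and unstimulated DMSO wells for full effect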
CHOP inh: inhibitors of CHOP induction in ER stress response; CHO-K1 CHOP-promoter luciferase, tunicamycin-induced, 15-18 h; inhibition, % at 10 µM; 220,000 compounds, 3.8% hits;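 active = compounds that reduced the stress-induced luciferase reporter signal by more than about 70% of percent inhibition, limit read from the data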;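 also: 0% = tunicamycin plus vehicle and 100% = wells without tunicamycin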
HIF-2a block: HIF-2a inhibition; 786-0 RCC cells HIF-2a reporter, luciferase luminescence, overnight; inhibition, % at 18.8 µM; 360,000 compounds, 0.72% hits;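 active = inhibition of the luminescence signal of 40% or more relative to plate controls, in a single-dose primary screen at 18.75 µM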
TRPM1 prom inh: reduces MITF-dependent TRPM1 promoter luciferase signal; SK-MEL-5 TRPM1 promoter luciferase, 24 h; inhibition, % at 12.5 µM; 330,000 compounds, 0.83% hits;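 active = mean inhibition across replicates of 60% or more, whatever share of single replicates reaches that level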
KKLEB tox: counter-screen for CF NF-kB inhibitors: cytotoxicity; KKLEB CF airway cells viability, ATPlite luminescence, overnight; hits give low values; cells stimulated with P. aeruginosa culture filtrate; activity change (cytotoxicity), % at 5 µM; 360,000 compounds, 0.36% hits;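 active = corrected activity change at or below -50% at 5 µM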
CHOP inh conf: confirmation of CHOP induction inhibitors | inhibition, % at 10 µM | shares compounds with CHOP inh | 2,100 compounds, 45% hits | CHO-CHOP promoter luciferase reporter, tunicamycin-induced, luminescence;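 active = mean of three repeat readings of reporter signal inhibition above a set limit, cut at about 70% in these data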;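 also: 0% = tunicamycin plus vehicle and 100% = wells lacking tunicamycin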
* marks the source's active call; other numbers are inactive results; nt = not tested or not shown. Rows were chosen to be rich in hits. Some 4.3% of all compounds tested hit in one or more screens of this group.

SMILES | Peg3 prom inh | CF NFkB inh | CHOP inh | HIF-2a block | TRPM1 prom inh | KKLEB tox | CHOP inh conf
CCOc1cc(S(=O)(=O)Nc2cc(C)cc(C)c2)ccc1Cl | 45 | 14 | 106* | -5 | 14 | -6 | 117*
Cc1ccc(Sc2nc(-c3ccccc3)nnc2C(F)(F)F)cc1 | 105* | 17 | 107* | 4 | 13 | 2 | -50
COc1ccc(CNC(=O)C[C@H]2C[C@H](C(=O)N(C(C)C)C(C)C)[C@@]3(C)c4[nH]c5cc(-c6ccco6)ccc5c4CCN3C2=O)cc1OC | 22 | 14 | nt | 5 | 18 | -14 | nt
COc1ccc2c(c1OC)C(=O)N1c3ccccc3SC21 (stereo not given) | -332 | -6 | -46 | -244 | -41 | -4 | nt
O=C(CCN1C(=O)/C(=C/c2ccccc2Cl)SC1=S)Nc1cccnc1 | -29 | -34 | nt | -19 | -7 | 1 | nt
Cc1ccc(C(=O)N2CCN3C(=O)c4ccccc4C23c2ccc(Cl)cc2)cc1 (stereo not given) | 26 | -23 | -90 | -5 | 44 | -19 | nt
O=C1C(Cc2ccccc2)NC(=S)N1Cc1ccccc1 (stereo not given) | -2 | 5 | 6 | 13 | 8 | 10 | nt
CCOC(=O)c1cc2c(ccn2C)n1CC(=O)N(Cc1ccccc1)c1ccccc1 | 17 | -12 | 52 | 12 | 4 | -11 | nt
COc1cc(N=C2C(=O)N3c4c(cccc42)C(C)=CC3(C)C)cc(OC)c1 | 15 | 4 | 34 | 8 | -1 | -3 | nt
O=C(Cc1ccc(F)cc1)Nc1nc(-c2ccc(F)c(F)c2)cs1 | -21 | -30 | nt | -92 | -13 | 12 | nt
COc1ccc(C(CNC(=O)c2ccc(-c3ccccc3)cc2)N(C)C)cc1OC (stereo not given) | 12 | 14 | nt | -16 | -19 | -11 | nt
Cc1nc2ccc(NC(=O)c3cc([N+](=O)[O-])cc([N+](=O)[O-])c3Cl)cc2s1 | -110 | 2 | 107* | -75 | 12 | 8 | 6
Cc1ccc(-c2csc(NC(=O)CSc3nnc4c(n3)[nH]c3ccccc34)n2)cc1 | 56* | 20 | 101* | -31 | 20 | -12 | 50
S=c1[nH]nc(C2CCCCC2)n1/N=C/C=C/c1ccccc1 | 0 | -12 | 105* | 0 | 7 | 5 | 106*
Cn1nc(-c2ccc(C(=O)Nc3ccc(F)cc3)cc2)c2ccccc2c1=O | 2 | -24 | 101* | 13 | 1 | -2 | 48
O=C(CSC1=NCCS1)Nc1nc2ccccc2s1 | -202 | 7 | 25 | -250 | -42 | -5 | nt
Oc1ccc(Cl)cc1-c1cc(-c2ccccc2Cl)[nH]n1 | -121 | 19 | -27 | -155 | -23 | -12 | nt
O=C(COC(=O)c1ccc([N+](=O)[O-])cc1Cl)Nc1cccnc1Cl | 8 | -11 | nt | 5 | -1 | 8 | nt
O=c1c2c3c(sc2nc(NCCO)n1CCc1ccccc1)CCCCC3 | -14 | 29 | 54 | -68 | 12 | -8 | nt
Cc1cc(C(=O)Nc2cccc(C(=O)O)c2)c(C)o1 | -49 | 4 | 15 | -56 | 7 | 0 | nt
Cc1noc2ncnc(N3CCCC3)c12 | 8 | -6 | 14 | 12 | -2 | 0 | nt
CCOC(=O)c1sc(NC(=O)CSc2nc(C)cc(C)n2)c(C#N)c1C | 0 | -22 | -2 | 17 | 4 | -3 | nt
CC1(C(=O)NCc2ccccc2Br)CCN1C(=O)CCc1ccc(Cl)cc1Cl (stereo not given) | 32 | -10 | nt | 17 | nt | -10 | nt
COc1ccc2oc(=O)c(-c3cn4ccc(C)cc4n3)cc2c1 | -162 | -16 | 97* | -256 | -55 | -4 | -30
COc1ccc(-c2nc3ccc(C)cn3c2NCc2ccccc2)cc1SC1CCCCC1 | 33 | 21 | nt | -28 | -8 | -14 | nt
SMILES | Peg3 prom inh | CF NFkB inh | CHOP inh | HIF-2a block | TRPM1 prom inh | KKLEB tox | CHOP inh conf
COc1cc(/C=C/C(=O)OC2CC3CCC2(C)C3(C)C)ccc1O (stereo not given) | -104 | 12 | 100* | -89 | -13 | 0 | 102*
Cc1ccc(C(=O)Nc2sc3c(c2C(=O)NCc2ccco2)CCCC3)cc1 | -117 | 9 | 104* | -166 | -34 | 1 | -105
COc1cccc(CN(CC(=O)NCc2ccccc2)C(=O)c2csnn2)c1 | -4 | -6 | nt | -3 | -10 | 5 | nt
CC(C)C(=O)Nc1cccc(COc2cccc(CN(Cc3ccccc3)C(=O)OC(C)(C)C)c2)c1 | 19 | 25 | nt | 3 | -8 | -1 | nt
OC(CNCC(c1ccc(Cl)cc1Cl)c1c[nH]c2ccccc12)c1ccccc1 (stereo not given) | 110* | 19 | 107* | 17 | 100* | -17 | 125*
COCc1cccc(-c2csc(C(C)(O)c3cccc(F)c3)n2)c1 (stereo not given) | -5 | -29 | nt | -8 | nt | 3 | nt
Cc1ccc(-c2nnc3c(C(F)(F)F)nc4ccccc4n23)cc1 | 48 | 22 | 5 | 15 | 28 | -2 | nt
O=S(=O)(Nc1c(S(=O)(=O)c2ccccc2)c2nc3ccccc3nc2n1C1CCCCC1)c1ccccc1 | 22 | 26 | 106* | -3 | 7 | 1 | 23
COc1cc(/C=N/N=C(/C(=O)c2ccccc2)c2ccccc2)cc(OC)c1O | 8 | -19 | 99* | 23 | 5 | 2 | 1
CC(=O)C1=C(c2ccc(Br)cc2)C(=O)c2ccccc2C1=O | 96* | 81* | 110* | 30 | 84* | -12 | 108*
Cc1cc(Sc2nc(N)ncc2[N+](=O)[O-])ncn1 | 79* | 38 | 106* | 3 | 24 | -2 | 26
O=C(CCC(=O)c1ccc(F)cc1)Nc1cccc(Br)c1 | 2 | 15 | nt | 1 | 1 | -7 | nt
CSc1cccc(NC(=O)C2CCCN(S(=O)(=O)c3cccs3)C2)c1 (stereo not given) | 23 | -4 | nt | 32 | -9 | 4 | nt
C=C1CCN([C@@H](CC(C)C)C(=O)Nc2nc3ccc(Cl)cc3s2)S(=O)(=O)c2ccccc21 | 32 | 40 | nt | 8 | -11 | -9 | nt
Cc1cccc(CNC(=O)C2CCC(=O)N(CCc3cccc(F)c3)C2)n1 (stereo not given) | -3 | -5 | nt | 6 | 6 | 6 | nt
CC(C)CCSc1nc2c(c(=O)[nH]c(=O)n2C)n1CCCc1ccccc1 | 8 | -14 | 105* | 7 | nt | 7 | 106*
CCC(=O)OCC(=O)N=c1sccn1Cc1ccc(C)cc1 | -1 | 3 | nt | 4 | 7 | 7 | nt
Oc1[nH]c2ccccc2c1N=Nc1ccc(F)cc1 | -225 | -8 | 97* | -224 | -37 | 8 | 59
Cn1cnc([N+](=O)[O-])c1S(=O)(=O)c1cccc(Cl)c1 | 111* | 36 | 109* | 35 | 18 | -54* | 110*
CCOc1ccc(-c2nnc(SCC(=O)Nc3ccc4c(c3)c3ccccc3n4CC)n2N)cc1 | 34 | 41 | 98* | 4 | 78* | 13 | 39
Cc1ccc2nc(-c3ccncc3)cc(-c3ccccc3)c2c1 | -14 | -1 | 20 | -30 | 7 | -30 | nt
COC(=O)c1cc2sc(Cl)cc2n1CC(=O)Nc1cccc(SC)c1 | -1 | 6 | 99* | -26 | 4 | 9 | -3

Source: PubChem BioAssay (several laboratories)
